{"source": "PubChem BioAssay AID1159580", "about": "(chemical genetic matrix, 2015)", "experiment": "chemical genetic growth profiling, strain panel (AID 1159580);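 further: tested at 20 µM; growth read once vehicle control cultures reached saturation at 30 °C; 1 = growth at the plate median or of vehicle wells; lower values mean less growth of the strain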", "conditions": "growth OD", "note": "Out of some 5,500 compounds screened, about 2,000 (36%) were called active. Roughly 18% stayed inconclusive and do not appear here. The list shows a part of the results. Values without a mark were called inactive. No stated cut-off is given here; in the data, active means normalized growth mostly below about 0.91 (no sharp cut-off); inconclusive means no clear call, values can overlap the other calls; inactive means mostly above about 0.92."}
{"smiles": "CCCCCCCCCCCC[C@H](C(=O)O)[C@@H](C)C(=O)O", "values": [{"measurement": "normalized growth", "setting": "S. cerevisiae deletion strains, locus YJR075W, strain HOC1, hits give low values", "value": 1.07}, {"measurement": "normalized growth", "setting": "S. cerevisiae deletion strains, locus YKL009W, strain mrt4, hits give low values", "value": 0.946}, {"measurement": "normalized growth", "setting": "S. cerevisiae deletion strains, locus YKL068W, hits give low values", "value": 0.996}, {"measurement": "normalized growth", "setting": "S. cerevisiae deletion strains, locus YKL085W, strain MDH1 (second series), hits give low values", "value": 0.975}, {"measurement": "normalized growth", "setting": "S. cerevisiae deletion strains, locus YKL085W, strain MDH1, hits give low values", "value": 0.975}, {"measurement": "normalized growth", "setting": "S. cerevisiae deletion strains, locus YKL160W, strain elf1, hits give low values", "value": 1}, {"measurement": "normalized growth", "setting": "S. cerevisiae deletion strains, locus YKL190W, strain CNB1, hits give low values", "value": 0.99}, {"measurement": "normalized growth", "setting": "S. cerevisiae deletion strains, locus YKR001C, strain vps1, hits give low values", "value": 0.982}, {"measurement": "normalized growth", "setting": "S. cerevisiae deletion strains, locus YKR026C, strain gcn3, hits give low values", "value": 0.965}, {"measurement": "normalized growth", "setting": "S. cerevisiae deletion strains, locus YKR091W, strain srl3, hits give low values", "value": 0.974}, {"measurement": "normalized growth", "setting": "S. cerevisiae deletion strains, locus YLL001W, strain dnm1, hits give low values", "value": 1.01}, {"measurement": "normalized growth", "setting": "S. cerevisiae deletion strains, locus YLL026W, hits give low values", "value": 0.987}, {"measurement": "normalized growth", "setting": "S. cerevisiae deletion strains, locus YLL041C, strain sdh2, hits give low values", "value": 0.973}, {"measurement": "normalized growth", "setting": "S. cerevisiae deletion strains, locus YLR027C, strain aat2, hits give low values", "value": 0.992}, {"measurement": "normalized growth", "setting": "S. cerevisiae deletion strains, locus YLR039C, strain RIC1, hits give low values", "value": 1.04}, {"measurement": "normalized growth", "setting": "S. cerevisiae deletion strains, locus YLR058C, strain SHM2, hits give low values", "value": 0.994}, {"measurement": "normalized growth", "setting": "S. cerevisiae deletion strains, locus YLR102C, strain apc9, hits give low values", "value": 1.01}, {"measurement": "normalized growth", "setting": "S. cerevisiae deletion strains, locus YLR113W, strain HOG1, hits give low values", "value": 0.903}, {"measurement": "normalized growth", "setting": "S. cerevisiae deletion strains, locus YLR221C, strain rsa3, hits give low values", "value": 1}, {"measurement": "normalized growth", "setting": "S. cerevisiae deletion strains, locus YLR258W, strain gsy2, hits give low values", "value": 0.979}, {"measurement": "normalized growth", "setting": "S. cerevisiae deletion strains, locus YLR262C, strain YPT6 (second series), hits give low values", "value": 0.934}, {"measurement": "normalized growth", "setting": "S. cerevisiae deletion strains, locus YLR262C, strain YPT6, hits give low values", "value": 1.12}, {"measurement": "normalized growth", "setting": "S. cerevisiae deletion strains, locus YLR268W, strain sec22, hits give low values", "value": 1.02}, {"measurement": "normalized growth", "setting": "S. cerevisiae deletion strains, locus YLR320W, strain mms22, hits give low values", "value": 1.01}, {"measurement": "normalized growth", "setting": "S. cerevisiae deletion strains, locus YLR330W, strain CHS5, hits give low values", "value": 0.986}, {"measurement": "normalized growth", "setting": "S. cerevisiae deletion strains, locus YLR342W, strain FKS1 (second series), hits give low values", "value": 1.02}, {"measurement": "normalized growth", "setting": "S. cerevisiae deletion strains, locus YLR342W, strain FKS1, hits give low values", "value": 0.986}, {"measurement": "normalized growth", "setting": "S. cerevisiae deletion strains, locus YLR357W, strain rsc2, hits give low values", "value": 0.994}, {"measurement": "normalized growth", "setting": "S. cerevisiae deletion strains, locus YLR370C, strain arc18, hits give low values", "value": 0.975}, {"measurement": "normalized growth", "setting": "S. cerevisiae deletion strains, locus YLR371W, strain rom2, hits give low values", "value": 1.01}, {"measurement": "normalized growth", "setting": "S. cerevisiae deletion strains, locus YLR384C, strain iki3, hits give low values", "value": 0.974}, {"measurement": "normalized growth", "setting": "S. cerevisiae deletion strains, locus YLR418C, strain cdc73, hits give low values", "value": 1.02}, {"measurement": "normalized growth", "setting": "S. cerevisiae deletion strains, locus YML016C, strain PPZ1, hits give low values", "value": 0.982}, {"measurement": "normalized growth", "setting": "S. cerevisiae deletion strains, locus YML032C, strain rad52, hits give low values", "value": 1.01}, {"measurement": "normalized growth", "setting": "S. cerevisiae deletion strains, locus YML120C, strain ndi1, hits give low values", "value": 0.991}, {"measurement": "normalized growth", "setting": "S. cerevisiae deletion strains, locus YML124C, strain tub3, hits give low values", "value": 0.998}, {"measurement": "normalized growth", "setting": "S. cerevisiae deletion strains, locus YMR058W, strain fet3, hits give low values", "value": 0.998}, {"measurement": "normalized growth", "setting": "S. cerevisiae deletion strains, locus YMR078C, strain ctf18, hits give low values", "value": 0.995}, {"measurement": "normalized growth", "setting": "S. cerevisiae deletion strains, locus YMR125W, strain sto1, hits give low values", "value": 0.98}, {"measurement": "normalized growth", "setting": "S. cerevisiae deletion strains, locus YMR129W, hits give low values", "value": 0.971}, {"measurement": "normalized growth", "setting": "S. cerevisiae deletion strains, locus YMR205C, strain PFK2, hits give low values", "value": 1}, {"measurement": "normalized growth", "setting": "S. cerevisiae deletion strains, locus YMR223W, strain ubp8, hits give low values", "value": 1.03}, {"measurement": "normalized growth", "setting": "S. cerevisiae deletion strains, locus YMR231W, strain pep5, hits give low values", "value": "0.927 (active)"}, {"measurement": "normalized growth", "setting": "S. cerevisiae deletion strains, locus YMR263W, strain SAP30, hits give low values", "value": 0.996}, {"measurement": "normalized growth", "setting": "S. cerevisiae deletion strains, locus YMR307W, strain GAS1, hits give low values", "value": 1.06}, {"measurement": "normalized growth", "setting": "S. cerevisiae deletion strains, locus YNL067W, strain RPL9B, hits give low values", "value": 1.01}, {"measurement": "normalized growth", "setting": "S. cerevisiae deletion strains, locus YNL071W, strain lat1, hits give low values", "value": 0.968}, {"measurement": "normalized growth", "setting": "S. cerevisiae deletion strains, locus YNL128W, strain TEP1, hits give low values", "value": 1.01}, {"measurement": "normalized growth", "setting": "S. cerevisiae deletion strains, locus YNL153C, strain GIM3, hits give low values", "value": 0.994}, {"measurement": "normalized growth", "setting": "S. cerevisiae deletion strains, locus YNL183C, strain NPR1, hits give low values", "value": 0.91}, {"measurement": "normalized growth", "setting": "S. cerevisiae deletion strains, locus YNL209W, strain ssb2, hits give low values", "value": 0.995}, {"measurement": "normalized growth", "setting": "S. cerevisiae deletion strains, locus YNL233W, strain BNI4, hits give low values", "value": 1}, {"measurement": "normalized growth", "setting": "S. cerevisiae deletion strains, locus YNL248C, strain rpa49, hits give low values", "value": 1}, {"measurement": "normalized growth", "setting": "S. cerevisiae deletion strains, locus YNL250W, strain rad50, hits give low values", "value": 1.02}, {"measurement": "normalized growth", "setting": "S. cerevisiae deletion strains, locus YNL271C, strain bni1, hits give low values", "value": 1.01}, {"measurement": "normalized growth", "setting": "S. cerevisiae deletion strains, locus YNL298W, strain CLA4, hits give low values", "value": 0.972}, {"measurement": "normalized growth", "setting": "S. cerevisiae deletion strains, locus YNL307C, strain MCK1, hits give low values", "value": 1.01}, {"measurement": "normalized growth", "setting": "S. cerevisiae deletion strains, locus YNL322C, strain KRE1 (second series), hits give low values", "value": 0.968}, {"measurement": "normalized growth", "setting": "S. cerevisiae deletion strains, locus YNL322C, strain KRE1, hits give low values", "value": 0.989}, {"measurement": "normalized growth", "setting": "S. cerevisiae deletion strains, locus YNR049C, strain mso1, hits give low values", "value": 0.979}, {"measurement": "normalized growth", "setting": "S. cerevisiae deletion strains, locus YNR052C, strain pop2, hits give low values", "value": 1.02}, {"measurement": "normalized growth", "setting": "S. cerevisiae deletion strains, locus YOL006C, strain TOP1, hits give low values", "value": 1.04}, {"measurement": "normalized growth", "setting": "S. cerevisiae deletion strains, locus YOL012C, strain htz1", "value": 1.2}, {"measurement": "normalized growth", "setting": "S. cerevisiae deletion strains, locus YOL147C, strain pex11, hits give low values", "value": 0.997}, {"measurement": "normalized growth", "setting": "S. cerevisiae deletion strains, locus YOR001W, strain rrp6, hits give low values", "value": 0.984}, {"measurement": "normalized growth", "setting": "S. cerevisiae deletion strains, locus YOR061W, strain CKA2, hits give low values", "value": 0.994}, {"measurement": "normalized growth", "setting": "S. cerevisiae deletion strains, locus YOR069W, strain VPS5, hits give low values", "value": 0.989}, {"measurement": "normalized growth", "setting": "S. cerevisiae deletion strains, locus YOR070C, strain gyp1, hits give low values", "value": 0.987}, {"measurement": "normalized growth", "setting": "S. cerevisiae deletion strains, locus YOR080W, strain dia2, hits give low values", "value": 0.962}, {"measurement": "normalized growth", "setting": "S. cerevisiae deletion strains, locus YOR083W, strain WHI5, hits give low values", "value": 1.01}, {"measurement": "normalized growth", "setting": "S. cerevisiae deletion strains, locus YOR106W, strain vam3, hits give low values", "value": 1.02}, {"measurement": "normalized growth", "setting": "S. cerevisiae deletion strains, locus YOR136W, strain idh2, hits give low values", "value": 1.03}, {"measurement": "normalized growth", "setting": "S. cerevisiae deletion strains, locus YOR144C, strain elg1, hits give low values", "value": 1}, {"measurement": "normalized growth", "setting": "S. cerevisiae deletion strains, locus YOR184W, strain ser1, hits give low values", "value": 1.04}, {"measurement": "normalized growth", "setting": "S. cerevisiae deletion strains, locus YOR231W, strain MKK1, hits give low values", "value": 0.963}, {"measurement": "normalized growth", "setting": "S. cerevisiae deletion strains, locus YOR265W, strain rbl2, hits give low values", "value": 0.985}, {"measurement": "normalized growth", "setting": "S. cerevisiae deletion strains, locus YOR270C, strain vph1, hits give low values", "value": 1.02}, {"measurement": "normalized growth", "setting": "S. cerevisiae deletion strains, locus YOR290C, strain snf2, hits give low values", "value": 1}, {"measurement": "normalized growth", "setting": "S. cerevisiae deletion strains, locus YOR316C, strain cot1, hits give low values", "value": 1.01}, {"measurement": "normalized growth", "setting": "S. cerevisiae deletion strains, locus YPL051W, strain arl3, hits give low values", "value": 0.983}, {"measurement": "normalized growth", "setting": "S. cerevisiae deletion strains, locus YPL055C, strain LGE1, hits give low values", "value": 1.03}, {"measurement": "normalized growth", "setting": "S. cerevisiae deletion strains, locus YPL078C, strain atp4, hits give low values", "value": 0.971}, {"measurement": "normalized growth", "setting": "S. cerevisiae deletion strains, locus YPL106C, strain sse1, hits give low values", "value": 0.952}, {"measurement": "normalized growth", "setting": "S. cerevisiae deletion strains, locus YPL240C, strain hsp82, hits give low values", "value": 0.973}, {"measurement": "normalized growth", "setting": "S. cerevisiae deletion strains, locus YPL241C, strain CIN2, hits give low values", "value": 0.99}, {"measurement": "normalized growth", "setting": "S. cerevisiae deletion strains, locus YPL256C, strain CLN2, hits give low values", "value": 0.949}, {"measurement": "normalized growth", "setting": "S. cerevisiae deletion strains, locus YPR119W, strain clb2, hits give low values", "value": 0.986}, {"measurement": "normalized growth", "setting": "S. cerevisiae deletion strains, locus YPR141C, strain kar3, hits give low values", "value": 1.03}, {"measurement": "normalized growth", "setting": "S. cerevisiae deletion strains, locus YPR163C, strain tif3, hits give low values", "value": 1.02}, {"measurement": "normalized growth", "setting": "S. cerevisiae deletion strains, locus YPR167C, strain met16, hits give low values", "value": 1.01}, {"measurement": "normalized growth", "setting": "S. cerevisiae deletion strains, strain wtn01, hits give low values", "value": 1.01}, {"measurement": "normalized growth", "setting": "S. cerevisiae strains, strain wild type, hits give low values", "value": 0.992}]}
